Our source for the activation values is PubChem BioAssay AID731 (The Scripps Research Institute Molecular Screening Center, 2007).

Each structure is given as a SMILES string. Among all 200,000 compounds or so, about 520 (0.26%) were called active. No stated cut-off is given here; in the data, active means activation above about 23%; inactive means the rest. The full list was thinned out, with actives kept by preference.

For this assay, the target named is Peroxisome proliferator-activated receptor gamma (Homo sapiens) (UniProt P37231). Briefly: PPARgamma agonists recruiting SRC-3 coactivator, primary screen, biochemical (AID 731).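 Further: 0% = DMSO and 100% = reference agonist.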 To be noted: biochemical PPARgamma/SRC-3 coactivator recruitment assay; at 8 µM; active compounds read high.
Peroxisome proliferator-activated receptor gamma (Homo sapiens), sequence (P37231 whole entry, looked up): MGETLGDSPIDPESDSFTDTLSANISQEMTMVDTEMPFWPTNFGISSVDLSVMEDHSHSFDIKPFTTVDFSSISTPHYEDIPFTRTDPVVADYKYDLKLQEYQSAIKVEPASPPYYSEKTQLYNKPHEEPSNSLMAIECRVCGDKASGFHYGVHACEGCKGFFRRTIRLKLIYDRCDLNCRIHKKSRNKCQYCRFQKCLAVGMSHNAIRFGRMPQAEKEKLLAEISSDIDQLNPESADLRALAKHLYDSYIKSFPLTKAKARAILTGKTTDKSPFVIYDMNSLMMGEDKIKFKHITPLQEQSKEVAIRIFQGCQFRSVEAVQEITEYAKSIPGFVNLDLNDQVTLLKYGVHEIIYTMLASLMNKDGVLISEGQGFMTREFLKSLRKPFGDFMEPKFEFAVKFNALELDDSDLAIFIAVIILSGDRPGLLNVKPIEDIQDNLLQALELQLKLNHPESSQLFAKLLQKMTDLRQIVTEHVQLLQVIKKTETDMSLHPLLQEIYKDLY
Regarding `Cc1cc(C(=O)CSc2nc(N)cc(=O)[nH]2)c(C)n1CCc1ccc(Cl)cc1`, the activation was 5.4% (inactive). As for `O=C(NCc1ccco1)c1cc(-c2cccnc2)nc2ccc(Cl)cc12`, the activation is 7.42% (inactive). With `O=C(CSc1nc2cccnc2n1Cc1ccccc1)N1CCc2ccccc21`, the activation is -2.44% (inactive). As for `COc1ccc(/C(O)=C2/C(=O)C(=O)N(c3nc(C)c(C)s3)C2c2ccco2)cc1` (stereo not given), the activation is 32.8% (active).

With `Brc1ccc(C2CC(c3ccccc3)=Nc3ccccc3N2)cc1` (stereo not given), the activation is 0.93% (inactive). Regarding `CSCc1ccc(C(=O)Nc2cc(C)cc(C)c2)cc1`, the activation was -4.38% (inactive). `COc1ccc(-c2nnco2)cc1OC`: the activation is -2.7% (inactive). Turning to `COc1ccc(/C=N/Nc2ncnc3sc4c(c23)CCCC4)cc1O`, the activation was -0.73% (inactive). With `CC(=O)n1cc([C@@H]2C=C(C(=O)N3CCN(Cc4ccc5c(c4)OCO5)CC3)O[C@H](OCc3ccc(CO)cc3)C2)c2ccccc21`, the activation was -1.58% (inactive). As to `COc1ccc(/C=C/C(=O)NC(=S)NN2CCCCC2c2cccnc2)cc1` (stereo not given), the activation was -0.5% (inactive). `COC(C(=O)Nc1ccc(C(C)=O)cc1)c1ccccc1` (stereo not given): the activation was -2.12% (inactive). The value for `Cn1cc(-c2ccccc2)cc(C#N)c1=O` was 1.51% (inactive); that for `O=C(N/C(=C\c1ccc(F)cc1)C(=O)N1CCCCCC1)c1ccccc1` was 2.6% (inactive). For `COc1ccccc1C1/C(=C(/O)c2ccc(C)cc2)C(=O)C(=O)N1Cc1ccco1` (stereo not given), the activation was -1.85% (inactive).

As for `COc1cc(C(=S)N2CCOCC2)cc(OC)c1OC(=O)c1cc([N+](=O)[O-])cc([N+](=O)[O-])c1`, the activation is 1.22% (inactive). Consider `CCOc1cc(/C=N/NC(=O)c2ccc(CSc3nncn3C)cc2)ccc1OCC(=O)N1CCOCC1`, for which the activation is -1.91% (inactive). As for `COc1cc(C(=S)N2CCOCC2)cc(OC)c1OC(=O)c1cc([N+](=O)[O-])c(C)c([N+](=O)[O-])c1`, the activation was 27.4% (active).

As to `O=S(=O)(NC1CCCCC1)c1ccc(F)c2ccccc12`, the activation is 7.29% (inactive). The value for `O=C(/C=C/c1ccc(Cl)cc1Cl)NCc1ccco1` was -0.09% (inactive). Consider `O=C(NCc1ccco1)C(=O)c1cn(CC(=O)N2CCCCCC2)c2ccccc12`, for which the activation is 4.6% (inactive). Regarding `COc1cc(OC)c(-n2cc(-c3ccc(Cl)cc3)[nH]c2=O)cc1Cl`, the activation is 2.05% (inactive).

Turning to `CCO/N=C(/C)c1c(O)cc(-c2ccccc2)n(-c2ccccc2)c1=O`, the activation was 0.18% (inactive).

Take `Cc1cc(C)c2nc(N3CCCC3)c(C#N)cc2c1`: the activation was -3.43% (inactive). `CC(=O)c1ccc(S(=O)(=O)N2CCN(c3nc4c(C)c(C)ccc4cc3C#N)CC2)cc1`: the activation is 56.6% (active).

`CCC(C)N(C)C1CCN(C(=S)Nc2ccc(OC)cc2)CC1` (stereo not given): the activation is -0.62% (inactive). Regarding `CN(C)c1ccc(N/C=C/C(=O)C(F)(F)F)cc1`, the activation is 23.6% (active). Turning to `CCn1nc(C)c(CN2CCN(Cc3ccc(OC)c(C)c3C)C(CCO)C2)c1C` (stereo not given), the activation was -0.59% (inactive). As for `CCc1cc(C(=O)OC)c(NC(=O)CC2Sc3ccc(C(F)(F)F)cc3NC2=O)s1` (stereo not given), the activation was -4.95% (inactive). With `O=C(NCc1nnc(SCC(=O)N2CCC(Cc3ccccc3)CC2)o1)c1ccco1`, the activation was -1.46% (inactive). In the case of `O=C(CN1C(=O)NC2(CCCC2)C1=O)Nc1ccc(F)c(F)c1F`, the activation was 0.63% (inactive). On to `O=C(/C=C/Nc1ccccc1)c1cnc(-c2ccccc2)s1`, for which the activation is -4.1% (inactive). The value for `O=C(O)Cc1sc(-c2ccc(C(=O)O)cc2)nc1-c1ccccc1` was 8.03% (inactive). For the molecule `CCOC(=O)c1c(C)nc2c(c1C)c(=O)oc1ccccc12`, the activation was 15.5% (inactive). The value for `Cn1c(-c2sccc2OCc2cccc(C(F)(F)F)c2)n[nH]c1=S` was 4.56% (inactive); that for `CCOc1ccc(NC(=O)CSc2ncnc3c2sc2ccccc23)cc1` was 23.1% (active); that for `COc1ccc(C2CC(c3ccccc3)=NN2C(=O)COC(=O)COc2ccccc2)cc1` (stereo not given) was -0.96% (inactive). As for `Cc1ccccc1N/C(SCc1ccc(Cl)cc1)=C(/C#N)C(N)=O`, the activation was -0.24% (inactive). The value for `CCC1(CC)NC(=O)N(CC(=O)OCC(=O)Nc2ccc(C(F)(F)F)cc2)C1=O` was -5.07% (inactive); that for `Cc1cccc(OCCNC(=O)CSc2ccc(C(F)(F)F)cc2[N+](=O)[O-])c1` was -3.57% (inactive).

In the case of `CCCC(c1nnnn1C(C)(C)C)N1CCN(Cc2ccccc2)CC1` (stereo not given), the activation was 0.32% (inactive).

On to `CCN(CC)c1ccc2c(Nc3ccccc3)c(C=O)c(=O)oc2c1`, for which the activation is -1.59% (inactive). The value for `COc1cccc(NC(=O)CN(C)CC(=O)Nc2ccc3c(c2)CCC3)c1` was 0.47% (inactive); that for `O=C(Oc1ccccc1)Oc1ccc2c(c1)oc(=O)c1ccccc12` was 57.2% (active).

As for `CCOC(=O)C1CCN(C(=O)CSc2cc(=O)n(C)c3ccccc23)CC1`, the activation is 63.4% (active).

For `COc1ccc(N2CCN(CCCNC(=O)C3CCN(S(=O)(=O)N4CCOCC4)CC3)CC2)cc1`, the activation is -2.17% (inactive). Consider `COc1cccc(NC(=O)c2ccc(S(=O)(=O)N(C)C)cc2)c1`, for which the activation is -1.26% (inactive). The value for `O=C(Cn1c(N2CCN(C/C=C/c3ccccc3)CC2)nc2ccccc21)c1ccccc1` was 6.67% (inactive). The value for `CCOc1ccc(CCNC(=O)CSc2cc(=O)n(C)c3ccc(Cl)cc23)cc1OCC` was 10.2% (inactive); that for `CNc1ccc(NC(C)=O)cc1[N+](=O)[O-]` was -3.86% (inactive); that for `COc1ccc(N2C(=O)CC(SC(C)C)C2=O)cc1` (stereo not given) was -1.07% (inactive).

Consider `NS(=O)(=O)c1cc(C(=O)NCCOc2ccccc2)c(Cl)cc1Cl`, for which the activation was -1.64% (inactive). Take `O=C(CSc1c2c(nc3ccc(Cl)cc13)CCCC2)NCc1ccco1`: the activation is 31.6% (active). Turning to `O=C(CSCc1ccc(Cl)cc1)N1CCCCC1`, the activation is 7.11% (inactive). In the case of `O=C(O)CCCCOn1ccnc1`, the activation was -4.37% (inactive). The value for `O=C(CCc1nnc(CCCCc2ccccc2)o1)NC(c1cccnc1)C(F)(F)F` (stereo not given) was 0.98% (inactive); that for `CC1c2nc3ccccc3n2C(CC(=O)NCCCN2CCOCC2)C(=O)N1Cc1ccccc1` (stereo not given) was -3.13% (inactive). On to `Cc1cc(O)c(NC(=O)c2ccc(C)c([N+](=O)[O-])c2)cc1C`, for which the activation is -0.67% (inactive).

On to `Cc1ccc(S(=O)(=O)N(C)CC(=O)OCC(=O)N2CC(=O)Nc3ccccc32)cc1`, for which the activation is -1.93% (inactive). The value for `C/C(=N/NC(=O)C1COc2ccccc2O1)c1ccco1` (stereo not given) was -2.9% (inactive); that for `CN(Cc1cccc2ncccc12)C(=O)CC1C(=O)NCCN1Cc1ccc(F)cc1` (stereo not given) was -0.7% (inactive). The value for `Cc1nc(N2CCOCC2)c2c(C)c(C(=O)Nc3ccc(C(F)(F)F)cc3)sc2n1` was 6.42% (inactive); that for `CC(C)/C=N/NC(=O)c1cc(Br)ccc1O` was 4.98% (inactive). For the molecule `Cc1cccc2cc(C#N)c(N3CCCC3)nc12`, the activation is -13.8% (inactive). Regarding `c1ccc(Cc2cc[n+](Cc3ccccc3)cc2)cc1`, the activation was 1.56% (inactive). For `C=CCC(CC=C)(C(N)=O)c1ccccc1`, the activation was -2.8% (inactive).
